# PubChem BioAssay (NCATS)
# Values without a mark were called inactive. Inconclusive results are not listed. A call without a number means that no potency is given here. The source made the active and inactive calls. Unless noted, calls come from the whole dose curve; as a rule, active = well fitted curve in the direction sought with a large enough effect; inconclusive = small, poorly fitted or top-dose-only effect, or another doubt; inactive = no such curve, though single readings can be large; an effect the other way counts as inactive or inconclusive.
# What was measured:
# [1] = NFAT Signaling Pathway (AID 444; active = well fitted curve in either direction with a large enough effect, not every such curve was filed as active;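 note: carbachol stimulus at about its EC50 of 1 µM final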); conditions: Jurkat NFAT-bla M1, carbachol, beta-lactamase ratio, 5 h
# Summary of the method: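 Read-out: CCF4 FRET ratio (460 nm/530 nm) after 1 h RT dye loading, used for %activity and AC50 from titration series. Cells: Jurkat NFAT-β-lactamase/M1 line, treated with compound plus 1 uM carbachol for 5 h, 37 °C.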
# [2] = Stat Signaling Pathway (AID 446; active = well fitted curve in either direction with a large enough effect, not every such curve was filed as active;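 note: ME-180 cervical cancer cells given 40 pM IL-6 alongside compound; SIE-controlled beta-lactamase reporter measured as 460/530 nm FRET emission ratio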); conditions: ME-180 SIE beta-lactamase reporter, IL-6 stimulated, 5 h
# Summary of the method: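 ME-180 cells carrying a SIE-driven beta-lactamase reporter are stimulated with 40 pM IL-6 for 5 h at 37C in the presence of compound. The 460/530 nm FRET substrate ratio is read after 2.5 h at RT. Data are normalised to 300 pM IL-6 and to 125 nM JAK inhibitor controls.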
# [3] = target: Glucocorticoid receptor (Homo sapiens) (UniProt P04150); experiment: GR-GFP Redistribution (AID 450;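 active = compounds whose dose series gives a full or clear partial fitted curve of increased nuclear translocation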; note: potency is the fitted concentration of half-maximal effect); conditions: U2OS GR-GFP nuclear translocation, laser cytometry, 2 h; series mostly up to 20.6 µM
# Glucocorticoid receptor (Homo sapiens), sequence (P04150 whole entry, looked up): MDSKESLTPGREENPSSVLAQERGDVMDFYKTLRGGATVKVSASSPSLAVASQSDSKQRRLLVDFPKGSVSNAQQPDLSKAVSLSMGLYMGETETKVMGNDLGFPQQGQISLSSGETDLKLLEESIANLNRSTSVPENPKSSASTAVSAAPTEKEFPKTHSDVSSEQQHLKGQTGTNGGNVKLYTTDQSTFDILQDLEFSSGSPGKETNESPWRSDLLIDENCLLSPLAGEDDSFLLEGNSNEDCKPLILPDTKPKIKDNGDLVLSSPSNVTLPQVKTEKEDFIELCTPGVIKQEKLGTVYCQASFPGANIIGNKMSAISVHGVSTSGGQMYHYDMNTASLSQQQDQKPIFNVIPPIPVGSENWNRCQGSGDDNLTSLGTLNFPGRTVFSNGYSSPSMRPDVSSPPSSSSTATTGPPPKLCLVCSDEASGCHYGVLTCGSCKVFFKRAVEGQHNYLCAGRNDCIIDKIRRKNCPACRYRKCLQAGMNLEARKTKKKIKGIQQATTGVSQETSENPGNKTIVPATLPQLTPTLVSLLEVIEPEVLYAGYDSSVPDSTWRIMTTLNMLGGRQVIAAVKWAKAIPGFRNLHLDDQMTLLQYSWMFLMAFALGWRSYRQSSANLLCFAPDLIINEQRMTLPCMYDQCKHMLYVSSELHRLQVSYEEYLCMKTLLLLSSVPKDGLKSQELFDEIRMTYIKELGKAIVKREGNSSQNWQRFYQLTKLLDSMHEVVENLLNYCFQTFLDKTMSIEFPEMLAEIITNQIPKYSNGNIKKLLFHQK
# [4] = Cell Viability - BJ (AID 421; calls by dose curve;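 note: potency is the fitted concentration of half-maximal effect; cells exposed to compound for 40 hours at 37 °C before readout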); conditions: BJ fibroblast viability, qHTS
# Summary of the method: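 Normal human BJ foreskin fibroblasts, 1500/well in complete medium, treated 40 hr at 37 °C. Cellular ATP by CellTiter-Glo luminescence; normalized to DMSO and 100 uM tamoxifen, AC50 from Hill fit.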
# [5] = Cell Viability - MRC5 (AID 434; calls by dose curve;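 note: potency is the fitted concentration of half-maximal effect; potency reflects cytotoxicity seen as loss of intracellular ATP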); conditions: MRC5 lung fibroblast viability, qHTS
# Summary of the method: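 qHTS cytotoxicity in human lung fibroblast MRC5 cells; 40 hr treatment, 37 °C; cellular ATP by luciferase luminescence; DMSO = 0%, 100 uM tamoxifen = 100% inhibition; Hill-fit AC50.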
# [6] = Cell Viability - SK-N-SH (AID 435; calls by dose curve;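 note: potency is the fitted concentration of half-maximal effect; compound exposure lasted 40 h at 37 °C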); conditions: SK-N-SH neuroblastoma cell viability qHTS
# Summary of the method: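 SK-N-SH human neuroblastoma cells (1500/well) were exposed to compounds in complete medium for 40 h at 37 °C, and intracellular ATP was then measured by CellTiter-Glo luminescence. AC50 was taken from Hill fits, normalized to DMSO and 100 uM tamoxifen.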
# [7] = Cell Viability - N2a (AID 540); conditions: N2a mouse neuroblastoma cell viability; activity change, negative = cytotoxicity: at 92.2 µM (top of the series); note: nearly all actives have a fitted effect of over 45% in size; note: potency is the fitted concentration of half-maximal effect
# Summary of the method: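 Luminescent ATP signal (CellTiter-Glo, 20 min at room temperature) served as the viability read-out after N2a cells were treated with compounds for 40 hours at 37 °C. Concentration-response data were fitted to the Hill equation for AC50.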
# [8] = Cell Viability - SH-SY5Y (AID 544); conditions: SH-SY5Y neuroblastoma cell viability; viability change, negative = cytotoxic: at 92.2 µM (top of the series); note: nearly all actives have a fitted effect of over 55% in size
# Summary of the method: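 Luminescent ATP read-out (CellTiter-Glo) measures loss of viable SH-SY5Y neuroblastoma cells after 40 hr compound exposure at 37 °C. AC50 values derive from standard Hill modelling of qHTS concentration-response data.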
# [9] = Cell Viability - Renal Proximal Tubule (AID 545); conditions: renal proximal tubule cells viability, primary cells of rat origin; activity change, negative = cytotoxicity: at 91.7 µM (top of the series); note: nearly all actives have a fitted effect of over 40% in size
# Summary of the method: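 Primary rat renal proximal tubule cells (1000/well) were treated with compounds for 40 hr at 37 °C in complete medium. Intracellular ATP was measured by CellTiter-Glo luminescence, and AC50 values came from Hill-equation fits of concentration-response data.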
# [10] = Cellular Toxicity (caspase-3) HepG2 (AID 654); conditions: HepG2 caspase-3 activation, luminescence; series mostly up to 92.2 µM;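 note: cells exposed to compound for 16 hours before reading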
# Summary of the method: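 Cells plated 5 hr at 37 °C, compound added, incubated 16 hr at 37 °C. Caspase-Glo 3/7 reagent followed, 20 min at room temperature, then luminescence read. Activation scored as signal increase; AC50 from Hill fit.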
# [11] = Cellular Toxicity (caspase-3) HUV-EC-C (AID 656); conditions: HUV-EC-C cells, caspase-3 activation (apoptosis); series mostly up to 92.2 µM
# Summary of the method: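 HUV-EC-C endothelial cells, 1000/well, were pre-incubated 5 hr at 37°C, then exposed to compounds for 16 hr at 37°C. Caspase-Glo 3/7 luminescence was read after 20 min at room temperature. AC50 came from Hill fits, normalized to DMSO and 100 uM tamoxifen.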
# [12] = Cellular Toxicity (caspase-3) Mesangial (AID 660); conditions: mesangial cells, normalized: DMSO 0%, 100 µM tamoxifen 100%; at 91.7 µM (top of the series);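 note: combined caspase 3 and 7 activity read by Caspase-Glo luminescence; cells exposed to compound for 16 h before the caspase read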
# Summary of the method: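 Mesangial cells, 1000/well, 5 h settle at 37 °C; compound 16 h, 37 °C; Caspase-Glo 3/7 reagent 20 min RT; luminescence. Norm.: DMSO = 0%, tamoxifen 100 uM = 100%. AC50, Hill fit.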
# [13] = Cellular Toxicity (caspase-3) N2a (AID 665); conditions: N2a cells, luminescence; Potency: caspase-3 activation; series mostly up to 92.2 µM;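 note: compound exposure lasted 16 h at 37 °C before readout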
# Summary of the method: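 N2a cells, 1500/well, 5 h settle at 37 °C; cpd 16 h, 37 °C; Caspase-Glo 3/7, 1 h RT; luminescence. Norm: DMSO = 0, 10 uM staurosporine = 100%. AC50, Hill fit.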
# [14] = Cellular Toxicity (caspase-3) NIH 3T3 (AID 666); conditions: NIH 3T3 caspase-3 activation, apoptosis/toxicity; series mostly up to 92.2 µM;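 note: caspase signal read after 16 h compound exposure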
# Summary of the method: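 Luminescence from aminoluciferin released by caspase-3/7 cleavage of a peptide substrate served as read-out. Mouse fibroblast NIH 3T3 cells were exposed to compounds over a concentration range for 16 hours, and AC50 values came from standard Hill modelling.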
# [15] = Cellular Toxicity (caspase-3) Renal Proximal Tubule (AID 667); conditions: renal proximal tubule cells, primary cells freshly taken from rat, solvent-only wells 0%, staurosporine 100%; series mostly up to 91.7 µM;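 note: cells exposed to compound for 16 hours at 37 °C before detection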
# Summary of the method: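 Primary rat proximal tubule cells, 1000/well, 5 h plating at 37 °C, then compound 16 h at 37 °C. Caspase-Glo 3/7 reagent, 1 h RT, luminescence. Normalized to DMSO (basal) and 10 uM staurosporine (100%); Hill-fit AC50.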
# [16] = Cell Viability - LYMP1-003 - Assay at 24 hr (AID 963); conditions: LYMP1-003 lymphoblastoid cell viability; series mostly up to 92.2 µM
# Summary of the method: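 Cells seeded at 2500/well, 5 hr at 37 C; compounds added; 24 hr at 37 C; CellTiter-Glo added, 30 min room temperature; luminescence read. Decrease in ATP taken as cytotoxicity, AC50 from Hill modelling.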
# [17] = target: Peroxisome proliferator-activated receptor alpha (Homo sapiens) (UniProt Q07869); experiment: qHTS assay for small molecule agonists of the peroxisome proliferator-activated receptor alpha (PPARalpha) signaling pathway (AID 651778); conditions: PathHunter PPARalpha complementation, chemiluminescence, 6 h; max response: active compounds read high
# Peroxisome proliferator-activated receptor alpha (Homo sapiens), sequence (Q07869 whole entry, looked up): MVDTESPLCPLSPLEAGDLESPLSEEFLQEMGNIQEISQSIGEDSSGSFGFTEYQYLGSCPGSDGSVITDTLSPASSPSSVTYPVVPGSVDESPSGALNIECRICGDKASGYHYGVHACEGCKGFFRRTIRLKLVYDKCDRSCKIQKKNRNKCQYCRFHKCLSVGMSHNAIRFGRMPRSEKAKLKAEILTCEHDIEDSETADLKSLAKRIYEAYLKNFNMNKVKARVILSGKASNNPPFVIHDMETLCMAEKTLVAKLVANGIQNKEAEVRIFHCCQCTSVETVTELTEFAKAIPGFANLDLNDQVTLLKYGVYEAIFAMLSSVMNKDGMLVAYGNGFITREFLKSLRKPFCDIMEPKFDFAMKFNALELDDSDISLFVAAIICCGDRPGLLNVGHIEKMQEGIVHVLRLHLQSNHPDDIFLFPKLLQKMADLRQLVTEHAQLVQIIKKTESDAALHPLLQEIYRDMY
# Summary of the method: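 Chemiluminescence from complemented enzyme reported PPARalpha activation in cells after 6 hr of compound treatment at 37 C. The detection reagent was incubated for 60 min at room temperature, and compounds were scored as agonists.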
# [18] = qHTS assay for cell viability of HEK293 cells (AID 743288); conditions: ATP luminescence (CellTiter-Glo), 18 h; max response: active compounds read low; note: nearly all actives have a fitted effect of over 50% in size
# Summary of the method: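 Parental HEK293 cells were seeded at 2,000 cells/well, rested at least 5 h at 37 C, then exposed to compounds in DMSO for 18 h at 37 C. Viability was read as ATP-dependent luciferase luminescence after 30 min at room temperature.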
# [19] = qHTS assay for cell viability of the p53RE-bla HCT-116 cell line (AID 743292); conditions: p53RE-bla HCT-116 viability, ATP luminescence, 16 h; series mostly up to 95 µM; note: nearly all actives have a fitted effect of over 55% in size; note: potency is the fitted concentration of half-maximal effect
# Summary of the method: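 ATP-based luminescence, 16 h compound exposure at 37 C, p53RE-bla HCT-116 cells at 4,000/well.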
# [20] = target: Cytochrome P450 3A4 (Homo sapiens) (UniProt P08684); experiment: qHTS Assay for Activators of Cytochrome P450 3A4 (AID 885); conditions: recombinant CYP3A4, Luciferin-PPXE luminescence, 60 min; series mostly up to 57.1 µM; note: nearly all actives have a fitted effect of over 65% in size
# Cytochrome P450 3A4 (Homo sapiens), sequence (P08684 whole entry, looked up): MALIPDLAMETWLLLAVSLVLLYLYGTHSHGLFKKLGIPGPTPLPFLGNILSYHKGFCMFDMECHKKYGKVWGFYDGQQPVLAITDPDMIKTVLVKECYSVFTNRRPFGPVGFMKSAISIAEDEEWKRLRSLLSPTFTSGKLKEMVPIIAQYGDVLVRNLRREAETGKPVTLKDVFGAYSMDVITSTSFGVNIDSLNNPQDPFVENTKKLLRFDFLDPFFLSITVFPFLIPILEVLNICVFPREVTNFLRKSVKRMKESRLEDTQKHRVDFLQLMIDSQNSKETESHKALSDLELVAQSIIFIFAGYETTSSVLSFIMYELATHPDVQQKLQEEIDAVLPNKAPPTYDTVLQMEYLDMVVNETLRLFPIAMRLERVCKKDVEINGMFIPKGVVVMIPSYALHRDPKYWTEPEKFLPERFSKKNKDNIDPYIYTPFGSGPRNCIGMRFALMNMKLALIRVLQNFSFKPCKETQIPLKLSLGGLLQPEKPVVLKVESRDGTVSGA
# Summary of the method: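 Human CYP3A4 (20 nM) with Luciferin-PPXE at 25 uM (its KM) in 200 mM KPO4; 10 min compound preincubation, then NADPH regeneration and 60 min reaction at RT. Luciferin read by luminescence; normalized to 57 uM ketoconazole full inhibition.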
# [21] = at 17.2 µM (top of the series) unless noted
smiles,measurement,setting,value
COc1cc2c(c(OC)c1OC)-c1ccc(OC)c(=O)cc1[C@H](NC(C)=O)CC2,"activity change, negative = inhibition",[1]; at 17.2 µM (top of the series),-4.77%
same,"activity change, negative = inhibition",[1]; at 38 µM (top of the series),3.11%
same,"activity, negative = inhibition",[2]; at 17.2 µM (top of the series),4.59%
same,"activity, negative = inhibition",[2]; at 38 µM (top of the series),-18.3%
COC(=O)c1sc(NC(=O)c2oc3ccccc3c2C)nc1C,"activity change, negative = inhibition",[1]; [21],-8%
same,"activity, negative = inhibition",[2]; [21],18.1%
same,Potency,[3],> 20.6 µM
c1ccc2c(c1)ccc1cc3c(ccc4ccccc43)cc12,Potency,[4],> 92 µM
same,Potency,[5],> 92 µM
same,Potency,[6],> 92 µM
same,Potency,[7],inactive
same,Potency,[8],inactive
same,Potency,[9],inactive
same,Potency,[10],inactive
same,Potency,[11],inactive
same,caspase-3 activation,[12],0.415%
same,Potency,[13],inactive
same,Potency,[14],inactive
same,outcome,[15],inactive
same,Potency,[16],inactive
same,max response,[17],-1.24%
same,max response,[18],-4.73%
same,Potency,[19],inactive
CN(C)c1ccc(C2(c3ccc(N(C)C)cc3)OC(=O)c3cc(N(C)C)ccc32)cc1,Potency,[4],> 92 µM
same,Potency,[5],> 92 µM
same,Potency,[6],> 92 µM
same,Potency,[7],inactive
same,Potency,[8],inactive
same,Potency,[9],inactive
same,Potency,[10],inactive
same,Potency,[11],inactive
same,caspase-3 activation,[12],0.256%
same,Potency,[13],inactive
same,Potency,[14],inactive
same,outcome,[15],inactive
same,Potency,[20],inactive
same,Potency,[16],inactive
same,max response,[17],-2.57%
same,max response,[18],-3.92%
same,Potency,[19],inactive
O=C1OC2(c3cc(Br)c(O)c(Br)c3Oc3c2cc(Br)c(O)c3Br)c2c(Cl)c(Cl)c(Cl)c(Cl)c21,Potency,[4],> 92 µM
same,Potency,[5],> 92 µM
same,Potency,[6],> 92 µM
same,Potency,[7],3.98 µM (active)
same,Potency,[9],inactive
same,Potency,[10],inactive
same,Potency,[11],inactive
same,caspase-3 activation,[12],-1.97%
same,Potency,[13],inactive
same,Potency,[14],inactive
same,outcome,[15],inactive
same,Potency,[20],inactive
same,Potency,[16],inactive
same,max response,[17],0.0759%
same,max response,[18],-29.6%
same,Potency,[19],39.8 µM (active)
